# Measured values from ChEMBL document CHEMBL4513216, “Probing the Open Global Health Chemical Diversity Library for Multistage-Active Starting Points for Next-Generation Antimalarials” (ACS Infect Dis, 2020).
# Screen size: about 65,000 compounds; about 2,100 (3.2%) showed an effect of 50% or more. The median lay at about -52%. The entries come from a sample that favours strong results as a whole.
# Tested on: Plasmodium falciparum
# Assay: Screen against P. falciparum Asexual Blood Stage (ABS), at 5uM
# Type: functional, Dd2
# Settings: tested at 5 uM
row,Structure (SMILES),INHIBITION
1,O=S(=O)(NCCc1ccccc1F)N1CCOCC1,-122%
2,CC1CCCN(Cc2c(C3CC3)n(CC(=O)N(C)C)c3ncccc23)C1 (stereo not drawn),-59.9%
3,Cc1ccc(CN2CC[C@H]3OCC[C@@H](C(=O)N4CCCCO4)[C@@H]3C2)o1,-9.16%
4,CC(=O)Nc1ccc(-n2cncn2)c(F)c1,47.2%
5,O=S(=O)(N1CCCC1)N1C[C@@H](c2cccc(F)c2)[C@@H]2NCCCCC[C@H]21,25.3%
6,O=C(CSCCN1CCOCC1)N1CCc2ccccc2C1,-92.5%
7,CSc1ccc(-c2nc(CN3C[C@@H](C)NC[C@@H]3C)c(C)o2)cc1,-61.5%
8,Cn1cnc(S(=O)(=O)NCCCN2CCCC2)c1Cl,-29.7%
9,Cc1ccc(F)c(N2CCCC(Nc3nccn4cnnc34)C2=O)c1 (stereo not drawn),-141%
10,CN(C)C(=O)c1cn2cc(-c3ccccc3Cl)n(CC3CC3)c(=O)c2n1,37.8%
11,Cc1nccn1CCC1CCCCN1Cc1ccncc1 (stereo not drawn),-88.5%
12,NC1CCC(Nc2nccc(CCC(F)(F)F)n2)CC1 (stereo not drawn),50.3%
13,Cc1cccc(N2CCOCC3(C2)CN(c2cncnc2)C(=O)CO3)n1 (stereo not drawn),-66.1%
14,CN(CC(=O)NCC1CCCO1)Cc1nc2c(s1)CCCC2 (stereo not drawn),-39.8%
15,NC(=O)C1CCN(c2nc3nccc(-c4cccnc4)c3c(=O)[nH]2)CC1,-16.2%
16,CC(=O)NC1CCCN(Cc2csc(-c3ncccn3)n2)C1 (stereo not drawn),-89.8%
17,COc1c(C(=O)NCC(C)C)nnn1Cc1ccccc1,-128%
18,Cc1noc(-c2ccnc(Oc3ccc(CN4CCCC4)cc3C)c2)n1,53.3%
19,Cc1nc(CN2CCN(C(=O)C(C(C)C)n3cncn3)CC2)cs1 (stereo not drawn),-61.1%
20,c1ccc(Cn2ccnc2CNC2CCCOc3ccccc32)cc1 (stereo not drawn),42.5%
21,Cc1ccc(C(=O)N2Cc3ccccc3OC3(CCOCC3)C2)cn1,-43.5%
22,Cc1ccc(S(=O)(=O)NCCc2cccnc2)cc1C,-35.5%
23,CC(C)c1cc(NC(=O)c2ccncc2)[nH]n1,-134%
24,Cc1ccc(C(CNCc2cnn(C(C)C)c2)N2CCOCC2)s1 (stereo not drawn),35.9%
25,CNC(=O)c1cn2cc(-c3ccc(F)cc3)n(CC=C(C)C)c(=O)c2n1,39.1%
26,Cc1[nH]c2ccccc2c1-c1ccnc(N[C@@H](C)CO)n1,-21.2%

row,Structure (SMILES),INHIBITION
1,N#CC1(C(=O)N2C[C@@H]3CC[C@H]2CN(Cc2cscn2)C3)CCOCC1,-81.2%
2,O=C(C(CNCc1ccccn1)c1ccccc1)N1CCOCC1 (stereo not drawn),-29.2%
3,COc1cn(-c2ccccc2)nc1C(=O)NCCN1CCCC(C)C1 (stereo not drawn),-57.1%
4,NC(=O)c1ccccc1Oc1cccc(C2CCCNC2)n1 (stereo not drawn),55.8%
5,Cc1cc2n(n1)CC(CNCc1cnn(-c3ccccc3)c1)CN2 (stereo not drawn),-71.4%
6,CN1CC2(CNCCN(C(=O)Nc3ccccc3)C2)CC1=O (stereo not drawn),33.2%
7,c1cnc(N2CC[C@@H](N3CCOCC3)[C@@H]2Cc2ccncc2)nc1,-78%
8,OC(c1ccccn1)C1CCN(Cc2cc3n(n2)CCNC3)CC1 (stereo not drawn),-27.2%
9,CCOC(=O)N1CCN(c2nc(NCCCO)c3ccccc3n2)CC1,-50.8%
10,CN(CC1CC1)c1ccc2ccc(C(=O)NC3CCCCC3)cn12,54.6%
11,CC(OCC1CC1)C(=O)Nc1cccc(C(=O)Nc2ccncc2)c1 (stereo not drawn),-140%
12,CC(C)OCc1ccc(CNc2cncc(-n3cccn3)n2)cc1,-83.1%
13,COc1cccc(CNCc2c(C(C)C)nn(C)c2N(C)C)c1,-5.49%
14,Cc1ncsc1C(=O)NC1CCN(Cc2ccc(C(F)(F)F)cc2)CC1,-104%
15,C[C@@H](N)C(=O)N1CC2(CCNCC2)c2cc(Cl)ccc21,48.2%
16,Fc1cccc(CN2CCOC3(COCCN(CC4CC4)C3)C2)c1 (stereo not drawn),63.4%
17,Cc1noc(C)c1CN1CCN(CCN(C)C)c2ncccc2C1,23.7%
18,O=C(C(CNCc1ccsc1)c1ccccc1)N1CCOCC1 (stereo not drawn),63.6%
19,Cc1cc(NC(=O)NC(C)CN2CCN(c3ccccc3)CC2)on1 (stereo not drawn),59.6%
20,COc1cc(C(C)NCc2scnc2C)ccc1SC(F)F (stereo not drawn),19.3%
21,COc1ccc(-c2cc(CN)ccc2F)c(OC)c1OC,13.4%
22,O=C(c1c[nH]c(=O)[nH]c1=O)N1CCCC(c2cnccn2)C1 (stereo not drawn),-173%
23,O=C(Cn1ccnc1)N1C[C@@H]2CC[C@H](Oc3ccc(Cl)cc3)[C@@H]2C1,-41.4%
24,c1coc(COCc2ncn3c2CN(Cc2cccs2)CCC3)c1,-87%
25,COc1ccc(NC2CCc3c2[nH]c(=O)n(C2CCCCC2)c3=O)cc1 (stereo not drawn),-98.2%
26,COc1c(CNC2CCSc3ccc(F)cc32)c(C)nn1C (stereo not drawn),-115%

row,Structure (SMILES),INHIBITION
1,O=C(NCc1cccnc1-n1cncn1)c1ccncc1,-55.2%
2,Cc1ccc(NC2CCN(C(=O)c3c(C)nn(C)c3Cl)CC2)nn1,62.2%
3,CCN1CCCC(CNC(=O)C2(c3cccc(Cl)c3)CC2)C1 (stereo not drawn),69.7%
4,Cc1nc(C)c(CNC(=O)N2CCN(c3ccc(Cl)cn3)CC2)s1,-49.6%
5,CNC(=O)c1ccc(CN2CCN(C3=NCC(C)(C)S3)CC2)cc1,-92%
6,CCC(Nc1nc(CCN)nc2ccccc12)c1cc(C)ccn1 (stereo not drawn),-22%
7,O=C(CCc1ccsc1)NC1CCN(c2cccc(F)c2)CC1,-55.7%
8,CN1CCN(Cc2ccccc2CNC(=O)c2cc(Cl)ccc2F)CC1,66.5%
9,CN(CC1CC1)c1ccc2ccc(C(=O)NCCc3ccccc3)cn12,-46.3%
10,Cc1ccc(CN(Cc2ccncc2)C2CCN(C)CC2)s1,34.9%
11,Cn1ccnc1CNC[C@H]1Cn2cc(-c3ccccc3)nc2CO1,56.4%
12,CC(C)N1CCCN(c2nc(-c3cccnc3)nc3c2cnn3C)CC1,43.8%
13,CN1CCN(C[C@H]2CC[C@@H](Cc3ccc(CN4CCCC4)cc3)O2)CC1,36.4%
14,CC1=C[C@@H](CN2CCN(C)CC2)[C@H](C(C)C)C[C@H]1Cc1nnc(C)o1,16.4%
15,CN1CC2(CCN(CC3CC3)CC2)COc2ccccc2S1(=O)=O,52.5%
16,CCOC(=O)[C@]12CCCN(Cc3cccs3)C[C@H]1CN(CC(C)C)C2,14.6%
17,O=C(c1ccco1)N1CC[C@@H]2O[C@@H](COCCN3CCCC3)CC[C@@H]21,-86.1%
18,CCCN(CCOC)C(=O)c1cc(Cn2c(C)nc3ccccc32)[nH]n1,-11.8%
19,CCc1nnsc1C(=O)NC1CCN(CCOc2ccc(Br)cc2)CC1,2.8%
20,COCC(=O)NCc1cnc(C)nc1-c1cn(C)c2ccc(OC)cc12,-88.7%
21,CC(C)N1CCCC(Cc2cncc(Br)c2)CC1 (stereo not drawn),-20.1%
22,Cc1ccc(-n2cccn2)cc1S(=O)(=O)N1C[C@H](C2CC2)[C@@H](N)C1,41.6%
23,Cn1ccnc1-c1nccn1-c1cccc(CN2CCCC2)c1,-2.05%
24,COc1ccccc1CN1C[C@@H]2COC[C@]2(COc2cccnc2)C1,52.9%
25,O=C(C1CC1)N1C[C@H]2CCCN(S(=O)(=O)c3ccc4c(c3)CCC4)[C@H]2C1,-49.4%
26,CN(CC(=O)Nc1cccnc1)C1CCCN(c2cccnn2)C1 (stereo not drawn),8.25%

row,Structure (SMILES),INHIBITION
1,CC(=O)Nc1ccc(OCc2noc(C(=O)N3CCCCCC3)n2)cc1,-83.9%
2,O=C(CC1CC1)N1CCC2(CCCN(CCOc3ccccc3)C2)C1 (stereo not drawn),57.8%
3,Cc1ccc(CN2CCC3(CC(=O)N(c4ccc5c(c4)OCO5)C3)C2)o1 (stereo not drawn),-11.7%
4,CCCc1cnc(C)nc1N1CCC(Cn2cc(CO)nn2)CC1,-65.7%
5,Cc1cc(CNc2ccccc2Cl)no1,40.4%
6,Cc1cnn(CC2CCCCN2C(=O)Cc2cn3ccsc3n2)c1 (stereo not drawn),-120%
7,Cn1c(=O)cc(C(=O)NC(Cc2ccsc2)c2cccnc2)[nH]c1=O (stereo not drawn),-41.8%
8,COCCNC(=O)CN(C)C(C)c1nc(C)no1 (stereo not drawn),-63.5%
9,c1ccc(-c2nnc3n2CCN(Cc2ccc4c(c2)OCCO4)C3)cc1,58.5%
10,COc1cccc(-c2cc(NCCN(C)C)nc3[nH]ccc23)n1,53.1%
11,CCOc1nc2cnccc2n(CC(=O)NCc2ccc(C)cc2)c1=O,-10.3%
12,CCNC(=O)C1CCCN(C(=O)Nc2ccc3c(c2)CCCN3C)C1 (stereo not drawn),13.1%
13,COCCN1C[C@H]2[C@@H](C1)N(Cc1cnn(C)c1)CC[C@H]2OC,-59.7%
14,Cc1nn(C)c2c(NC3CCCC3)nc(C3CC3)nc12,-18.7%
15,CC(C)c1nnc(CN2CCc3ccc(S(N)(=O)=O)cc32)o1,-105%
16,CC(CNC(=O)c1ccc(Cl)cc1F)N1CCN(C)CC1 (stereo not drawn),64.1%
17,O=C1N(Cc2cccc(F)c2)CCC12CCN(c1ccccn1)CC2,50.6%
18,CC(SCCC(=O)NC(N)=O)c1ccc(F)cc1F (stereo not drawn),-47%
19,CN1CCN(C(=O)[C@H]2CC[C@@H]3[C@@H](CCN3Cc3ccsc3)O2)CC1,-1.36%
20,CCc1ccc(S(=O)(=O)N2CCN(CCn3ccnc3)CC2)cc1,-45.4%
21,c1coc(CN2CC[C@H]3O[C@@H](COCC4CC4)CC[C@H]32)c1,-93.2%
22,Cc1cccc(CN2CCC3(CCN(Cc4ccccn4)C3)C2=O)c1 (stereo not drawn),27.8%
23,CN1CCCN(c2nccc(-c3c[nH]c4ccc(Br)cc34)n2)CC1,43.1%
24,CN(Cc1cnc2ccccc2c1)C(=O)C(c1ccccc1F)N(C)C (stereo not drawn),64.4%
25,CN(C)CCNC(=O)c1sccc1N(C)S(=O)(=O)c1ccc(Cl)cc1,64.2%
